Sampled rows, rich in hits. Any-hit rate of the full collection: about 2.9%.
Integrin act MD = activators of alpha7 integrin expression for muscular dystrophy. alpha7betagal myoblasts, beta-gal FDG fluorescence, 48 h. Potency, µM (doses to about 38.3 µM), for inactives: top-dose activation, actives largely listed as activators. actives 0.064% (n = 350,000). AID 624291; active = well fitted activation curve with a large enough effect; inconclusive = small, poorly fitted or top-dose-only effect; inactive = no such curve, though single readings can be large or run the other way;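 also: potency is read from the fitted curve at half-maximal effect; 100% = response of the positive control SU9516; nearly all actives have a fitted effect of over 60% in size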
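Alpha7betagal+/- myoblasts (passage 13) were plated 16-24 hr, then exposed to compounds (1:260 dilution of DMSO stock) for 48 hours at 37C. After MPER lysis, β-galactosidase reporter activity was read as FDG fluorescence (ex 480/em 540) after 30 minutes.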
DRD3 agonist = agonists of human D3 dopamine receptor; P35462; AID 652048; D3R DiscoveRx beta-arrestin cells, luminescence, 90 min; max activation, %; actives 0.58% (n = 410,000); in the data active = max activation above about 30%; also: 0% is about no effect
Target sequence (P35462 whole entry, looked up): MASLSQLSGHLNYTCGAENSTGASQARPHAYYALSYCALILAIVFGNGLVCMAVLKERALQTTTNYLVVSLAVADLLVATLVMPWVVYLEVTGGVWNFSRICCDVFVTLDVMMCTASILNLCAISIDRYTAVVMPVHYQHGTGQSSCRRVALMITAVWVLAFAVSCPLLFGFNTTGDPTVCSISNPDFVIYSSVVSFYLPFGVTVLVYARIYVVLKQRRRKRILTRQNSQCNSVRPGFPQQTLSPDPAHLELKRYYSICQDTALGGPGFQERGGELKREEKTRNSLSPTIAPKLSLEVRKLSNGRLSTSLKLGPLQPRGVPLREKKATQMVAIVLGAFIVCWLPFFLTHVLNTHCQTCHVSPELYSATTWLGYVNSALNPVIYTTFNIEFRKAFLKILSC
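Agonist-mode cell screen: cells plated at 1500/well and incubated overnight at 37 °C, then exposed to library compounds for 90 min at 37 °C. Detection reagent was added for 30–60 min at room temperature, and luminescence was read.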
DRD3 antagonist = blocks the human D3 dopamine receptor | P35462 | D3R cells, DiscoveRx beta-arrestin luminescence, antagonist mode; stronger effect = lower value | max response, negative = inhibition, % | actives 2.5% (n = 360,000) | AID 652054; in the data active = max response below about -50%; inconclusive = no clear call, values can overlap the other calls; also: % is scaled to controls: 0 for no effect and ±100 for the full control effect
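Cells plated overnight at 1500 cells/well, then exposed to library compounds with dopamine controls for 90 minutes at 37 degrees C. DiscoveRx reagent added for 30–60 minutes at room temperature; luminescence read, quantitative HTS format.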
* marks the source's active call; other numbers are inactive results; ? = inconclusive; . = no result given; ! = a repeat was not active; [ ] = remark or other dose.

SMILES	Integrin act MD	DRD3 agonist	DRD3 antagonist
Cc1ccc(CNC(=O)c2ccc(Cn3nc(C)c(Cl)c3C)o2)cc1	27.9%	-12.0	-53.2*
COCCn1c(C)cc(C2=NNC(=Nc3ccccc3)SC2)c1C	26.1%	0.9	-58.2*
Cc1ccc2c(c1)COc1c3ccc(C(=O)N[C@@H](CO)C(C)C)cc3nn1-2	3.7%	0.0	0.0
O=S(=O)(NCCc1ccccc1)c1cccc(S(=O)(=O)N2CCOCC2)c1	17.1%	-3.6	-5.5
Cc1ncc([N+](=O)[O-])n1CC(C)O (stereo not given)	.	5.0	-21.3
O=C(Nc1ccc(Cl)cc1)c1cc2nc(-c3ccc4c(c3)OCO4)cc(C(F)(F)F)n2n1	.	4.9	.
O=C(NCCc1ccccn1)c1ccc(OC2CCN(CCc3ccccc3)CC2)cc1	-12.6%	-27.6	-61.6*
CCO[C@H]1OC(C(=O)N2CCCCCCC2)=C[C@@H](C2CCCCC2)[C@@H]1CCCO	-12.0%	3.6	25.9
Clc1ccc(OCCSc2nnnn2C2CCCCC2)cc1	-31.5%	-0.7	-23.2
Cc1ccc(S(=O)(=O)N2CCN(C(=O)CSc3nncs3)CC2)cc1	-15.7%	-5.3	-8.8
CCOC(=O)C1=C(C)Nc2ccccc2N=C1NC(=O)c1cccc(S(=O)(=O)NCc2ccccc2)c1	-9.7%	-2.3	-6.2
Cc1c(C(=O)N2CCN(Cc3cccs3)CC2)oc2ccccc12	21.8%	-24.0	-79.4*
CCCCN(C(=O)CSc1nnc2ccccn12)c1c(N)n(Cc2ccccc2)c(=O)[nH]c1=O	38.9%	-4.1	-20.4
O=S(=O)(Nc1ccc(-c2nc3cccnc3s2)cc1)c1cccs1	-4.5%	11.9	-14.4
CCOC(=O)c1oc2ccc(CNCCO)c(Cl)c2c1C	12.7%	-16.9	-53.9*
CCc1nc(Nc2ccc(F)cc2)c2oc3ccccc3c2n1	-28.9%	11.6	38.6
COC(=O)c1c(-c2ccc(OC)cc2)sc2ccc(OC)cc12	-0.3%	57.7*	78.2
CCCCn1c(N)c(N(CCOC)C(=O)Cn2c(=O)oc3ccccc32)c(=O)[nH]c1=O	-6.7%	95.0*	-5.4
COCCn1nnnc1C(c1ccccc1OC)N1CCN(c2ccccc2F)CC1 (stereo not given)	6.8%	3.2	0.0
CC(=O)Oc1ccc(N2C(=O)C3C(C2=O)C2C=CC3C23CC3)cc1[N+](=O)[O-] (stereo not given)	0.0%	-2.6	-0.5
CC1CC(C)CN(S(=O)(=O)c2ccc3c(c2)CC(C)N3C(=O)C2CC2)C1 (stereo not given)	0.9%	-20.2	-109.5*
Cc1noc(C)c1C(=O)N1CCN(S(=O)(=O)c2cccs2)CC1	-2.1%	15.1	14.5
CCOC(=O)C1=C(C)NC(=O)CC1c1cc(OC)c(OC)cc1Br (stereo not given)	3.9%	4.4	16.7
COc1ccccc1-c1cc(C(=O)NCc2ccc(Cl)cc2)no1	0.8%	-51.6	?
Cc1cccnc1CCNC(=O)c1ccc(OC2CCN(Cc3ccccn3)CC2)cc1	-16.2%	-4.7	-12.9
SMILES	Integrin act MD	DRD3 agonist	DRD3 antagonist
C(=C\c1ccccc1)/CN1CCN(C(c2ccnc3ccccc23)c2nnnn2C2CCCCC2)CC1 (stereo not given)	.	-16.4	?
COc1ccc(N2C(=O)C(Cl)=C(Oc3cccc(OC)c3)C2=O)cc1	-66.1%	-18.5	-58.3*
Cn1c(Sc2ccc(C(=O)O)cc2[N+](=O)[O-])nnc1-c1ccccc1	2.9%	-16.1	-2.0
CCc1ccc(/C=C2/C(=O)NC(=O)N2C(C)=O)cc1	3.5%	8.7	-22.2
Oc1ccccc1N1CCN(CC(O)COCc2ccccc2Cl)CC1 (stereo not given)	15.7%	28.7	-53.2*
COc1ccc(-c2noc(N(c3ccc(F)c(Cl)c3)c3nc(-c4ccc(OC)c(OC)c4)no3)n2)cc1OC	.	1.2	.
Cc1cc(C(=O)Nc2ccc(F)cc2F)on1	-5.6%	-12.7	-9.3
O=C(c1ccc(Br)o1)N1CCN(C/C=C/c2ccccc2)CC1	0.3%	-9.6	-68.6*
C=CCc1ccc(OCCCOc2ccc(C)cc2OC)c(OC)c1	-14.4%	2.6	15.0
COc1ccccc1N=Nc1ccc(O)c2ncccc12	-9.4%	-16.7	-89.6*
CCOC(=O)CSc1nc2ccccc2c(=O)n1NC(=O)c1ccccc1	15.5%	34.7*	6.8
Cc1cc(C)c2c(=O)[nH]c(SCc3ccc([N+](=O)[O-])cc3)nc2n1	6.9%	-0.8	-68.7*
Cn1nc(C(=O)NC2CCCCCC2)ccc1=O	-23.7%	-2.9	2.4
